Sampled rows, rich in hits. Any-hit rate of the full collection: about 2.9%.
ADAM10 inh: inhibits human ADAM10 | recombinant ADAM10, EDANS/DABCYL FRET peptide cleavage, 3 h | AID 720582 | O14672 | hit rate 0.62% among 370,000 | inhibition, % at 7 µM;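 active = inhibition above a per-campaign cutoff equal to the mean of compounds falling between control-based bounds plus 3 SD, cut at about 20% in these data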;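 note: 0% = DMSO wells while the 100% control is not disclosed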
KLK7 zymogen act: proKLK7 (human) activation, primary screen. P49862. purified proKLK7, EDANS-DABCYL substrate fluorescence; 100% is mature enzyme control, 0% vehicle. activation, % at 7 µM. hit rate 0.9% among 370,000. AID 652039;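 active = activation above the mean of all tested compounds plus 3 SD, computed per campaign excluding outliers beyond control limits, cut at about 13% in these data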
PLC-beta3 inh: blocks human PLC-beta3 enzyme activity. Q01970. Purified PLC-beta3, fluorogenic substrate, fluorescence. inhibition, % at 12.2 µM. hit rate 0.18% among 370,000; in the data active = inhibition above about 11%;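 note: 0% = median of compound wells on plate and 100% = full blocker control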
PLCg1 inh: blocks human PLC-gamma1 enzyme activity; hit rate 0.84% among 370,000; inhibition, % at 12.2 µM; P19174; purified PLC-gamma1, fluorogenic substrate, fluorescence; in the data active = inhibition above about 9.5%
ADAM17 inh: inhibitors of human ADAM17. P78536. hit rate 0.83% among 370,000. inhibition, % at 6.95 µM. recombinant ADAM17, EDANS/DABCYL FRET peptide cleavage;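 active = inhibition above the mean of compounds lying between control limits plus 3 SD, set per campaign, cut at about 8.5% in these data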;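 note: 0% = DMSO-only wells as the low control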
Target sequence (P78536 215-824 limits assumed): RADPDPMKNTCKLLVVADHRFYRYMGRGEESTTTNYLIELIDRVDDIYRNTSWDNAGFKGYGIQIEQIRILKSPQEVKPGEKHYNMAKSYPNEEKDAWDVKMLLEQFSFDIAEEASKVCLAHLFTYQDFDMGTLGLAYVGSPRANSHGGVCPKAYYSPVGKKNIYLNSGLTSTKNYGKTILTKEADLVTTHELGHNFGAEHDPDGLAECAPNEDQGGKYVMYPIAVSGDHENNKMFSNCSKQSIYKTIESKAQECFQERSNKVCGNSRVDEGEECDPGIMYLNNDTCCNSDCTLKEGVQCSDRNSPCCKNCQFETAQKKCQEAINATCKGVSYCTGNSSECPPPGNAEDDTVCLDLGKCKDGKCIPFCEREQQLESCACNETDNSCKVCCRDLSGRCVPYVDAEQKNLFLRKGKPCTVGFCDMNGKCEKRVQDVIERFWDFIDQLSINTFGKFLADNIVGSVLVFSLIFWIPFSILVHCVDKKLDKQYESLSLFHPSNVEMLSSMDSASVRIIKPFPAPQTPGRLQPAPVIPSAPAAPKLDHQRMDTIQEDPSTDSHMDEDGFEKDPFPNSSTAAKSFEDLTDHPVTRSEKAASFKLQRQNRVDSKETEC
ADAM10 confirm: confirmation of inhibitors of human ADAM10; AID 743208; shares compounds with ADAM10 inh; inhibition, % at 6.95 µM; hit rate 1% among 2,100; ADAM10 QFRET peptide cleavage, EDANS fluorescence;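 active = inhibition above about 20% chosen separately for each screening run, limit read from the data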;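 note: 0% = DMSO wells and 100% = marimastat wells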
ADAM17 counter: inhibits human ADAM17 in ADAM10 exosite counter-screen | ADAM17 QFRET peptide cleavage, EDANS fluorescence | inhibition, % at 6.95 µM | shares compounds with ADAM10 inh | hit rate 0.5% among 2,100;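 active = mean triplicate inhibition above the solvent-only control wells' mean plus 3 SD, cut at about 12% in these data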;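 note: 0% = DMSO wells and 100% = marimastat wells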
ADAM10 ctr: ADAM10 inhibition, counter-screen for ADAM17 exosite hits; shares compounds with ADAM17 inh; recombinant ADAM10, EDANS/DABCYL FRET peptide cleavage, 3 h; inhibition, % at 6.95 µM; hit rate 47% among 2,900;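 active = mean inhibition over the triplicate runs exceeds the activity threshold set in the earlier primary screen, cut at about 20% in these data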;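 note: 0% = DMSO wells and 100% = marimastat wells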
ADAM17 confirm: confirmation of inhibitors of human ADAM17; hit rate 65% among 2,900; recombinant ADAM17, EDANS/DABCYL QFRET peptide cleavage; inhibition, % at 6.95 µM; shares compounds with ADAM17 inh; AID 743257;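 active = mean inhibition across replicates above the hit cutoff set in the primary screen, cut at about 8.5% in these data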;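 note: 0% = DMSO wells and 100% = marimastat wells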
Starred values were filed as active, the others as inactive.

What do the screens show for `O=C1N/C(=N/N=C/c2ccccc2)SC1(c1ccccc1)c1ccccc1`?
ADAM10 inh: 5; KLK7 zymogen act: 0; PLC-beta3 inh: 6; PLCg1 inh: 6; ADAM17 inh: 5

How did COc1ccc(CCN2C(=O)c3[nH]nc(-c4ccccc4O)c3C2c2cccc(Cl)c2)cc1 (stereo not drawn) do in these assays?
ADAM10 inh: 36*; KLK7 zymogen act: 0; PLC-beta3 inh: -2; PLCg1 inh: 4; ADAM17 inh: 14*; ADAM10 confirm: 11; ADAM17 counter: 5; ADAM10 ctr: 41*; ADAM17 confirm: 17*

What do the screens show for `O=C(NC1CCCCN(Cc2ccc(Cl)cc2)C1=O)c1ccccn1` (stereo not drawn)?
ADAM10 inh: -1; KLK7 zymogen act: -1; PLC-beta3 inh: -1; PLCg1 inh: 2; ADAM17 inh: -1

How did Cc1ccc(NC(=S)NNC(=O)CSc2nnc(SCc3cccc4ccccc34)s2)cc1 do in these assays?
ADAM10 inh: 21*; KLK7 zymogen act: 0; PLC-beta3 inh: -5; PLCg1 inh: -2; ADAM17 inh: 9.3*; ADAM10 confirm: 5; ADAM17 counter: 1; ADAM10 ctr: 26*; ADAM17 confirm: 11*

What do the screens show for `COC(=O)[C@]12C[C@H](CC(=O)NCc3cccs3)C(=O)N(Cc3ccco3)C1=C[C@H](C(C)C)O[C@@H]2C1CC1`?
ADAM10 inh: -7; KLK7 zymogen act: 0; PLC-beta3 inh: -4; PLCg1 inh: 0; ADAM17 inh: -5

What do the screens show for `COc1ccccc1NCC(O)COc1ccc(C(C)(C)C)cc1` (stereo not drawn)?
ADAM10 inh: 21*; KLK7 zymogen act: 1; PLC-beta3 inh: 0; PLCg1 inh: 0; ADAM17 inh: 5; ADAM10 confirm: 2; ADAM17 counter: 1

Results for CCCCOC(=O)c1ccc(NC(=O)c2c(Cl)ccc(Cl)c2OC)cc1 ?
ADAM10 inh: 22*; KLK7 zymogen act: 1; PLC-beta3 inh: 1; PLCg1 inh: 4; ADAM17 inh: 9.3*; ADAM10 confirm: 8; ADAM17 counter: 3; ADAM10 ctr: 22*; ADAM17 confirm: 14*

What do the screens show for `Cc1ccc(NC(=O)[C@@H]2CC(=O)O[C@@H]2c2ccccc2)cc1C`?
ADAM10 inh: -3; KLK7 zymogen act: 0; PLC-beta3 inh: 2; PLCg1 inh: 1; ADAM17 inh: -3

What do the screens show for `CC(=O)Nc1cccc(C(=O)OC(C(=O)c2ccc(C)cc2)c2ccccc2)c1` (stereo not drawn)?
ADAM10 inh: 25*; KLK7 zymogen act: 0; PLC-beta3 inh: -1; PLCg1 inh: -1; ADAM17 inh: 7; ADAM10 confirm: 5; ADAM17 counter: 2

How did O=C(Nc1ccccc1)C1=C[C@@H](c2ccc(C(F)(F)F)cc2)C[C@@H](OCc2ccc(CO)cc2)O1 do in these assays?
ADAM10 inh: 27*; KLK7 zymogen act: 1; PLC-beta3 inh: 3; PLCg1 inh: 7; ADAM17 inh: 11*; ADAM10 confirm: 7; ADAM17 counter: 3; ADAM10 ctr: 13; ADAM17 confirm: 10*

Results for CC(=O)c1ccc(NC(=O)Nc2ccc(NS(=O)(=O)c3ccc(C)cc3)cc2)cc1 ?
ADAM10 inh: 24*; KLK7 zymogen act: 0; PLC-beta3 inh: 1; PLCg1 inh: 1; ADAM17 inh: 7; ADAM10 confirm: 6; ADAM17 counter: 1

What do the screens show for `CCCCC[C@@H](C)N1C[C@@H](COCc2ccccc2)Oc2cc(N3CCC[C@H]3C(N)=O)ccc2S1(=O)=O`?
ADAM10 inh: 28*; KLK7 zymogen act: 0; PLC-beta3 inh: 4; PLCg1 inh: 3; ADAM17 inh: 16*; ADAM10 confirm: 10; ADAM17 counter: 3; ADAM10 ctr: 22*; ADAM17 confirm: 14*

Results for O=S(=O)(Nc1ccc(C(O)(C(F)(F)F)C(F)(F)F)cc1)c1cccc2ccccc12 ?
ADAM10 inh: 34*; KLK7 zymogen act: 1; PLC-beta3 inh: -2; PLCg1 inh: -2; ADAM17 inh: 11*; ADAM10 confirm: 0; ADAM17 counter: 0; ADAM10 ctr: 40*; ADAM17 confirm: 21*

What do the screens show for `OC(c1ccc(F)c(F)c1)c1nc(-c2ccc(F)c(Cl)c2)cs1` (stereo not drawn)?
ADAM10 inh: 22*; KLK7 zymogen act: 0; PLC-beta3 inh: -10; PLCg1 inh: -4; ADAM17 inh: 8.9*; ADAM10 confirm: 8; ADAM17 counter: 2; ADAM10 ctr: 36*; ADAM17 confirm: 16*

What do the screens show for `COc1ccc(CCN2C(=S)N(c3ccccc3)C(=O)C2CC(=O)O)cc1OC` (stereo not drawn)?
ADAM10 inh: 8; KLK7 zymogen act: 0; PLC-beta3 inh: 0; PLCg1 inh: 0; ADAM17 inh: 0

What do the screens show for `Cc1ccc(-c2csc(N3CCC(NS(=O)(=O)c4ccc5c(c4)OCCO5)CC3)n2)cc1`?
ADAM10 inh: 24*; KLK7 zymogen act: -1; PLC-beta3 inh: -2; PLCg1 inh: 7; ADAM17 inh: 13*; ADAM10 confirm: 10; ADAM17 counter: 3; ADAM10 ctr: 20*; ADAM17 confirm: 15*

Results for Cc1ccc2c(CN3CCN(Cc4ccc5c(c4)OCO5)CC3)cc(=O)oc2c1C ?
ADAM10 inh: -3; KLK7 zymogen act: 1; PLC-beta3 inh: 1; PLCg1 inh: 0; ADAM17 inh: -2

What do the screens show for `COc1ccc(NC(=O)Nc2ccc3c(c2)C(=O)N([C@@H](C)CO)C[C@@H](C)[C@@H](CN(C)S(=O)(=O)c2cccs2)O3)cc1`?
ADAM10 inh: 21*; KLK7 zymogen act: 1; PLC-beta3 inh: 1; PLCg1 inh: 3; ADAM17 inh: 8.8*; ADAM10 confirm: 0; ADAM17 counter: 0; ADAM10 ctr: 19; ADAM17 confirm: 12*

How did CC(C)c1cc(NCCN2CCOCC2)n2c(nc3ccccc32)c1C#N do in these assays?
ADAM10 inh: -23; KLK7 zymogen act: 0; PLC-beta3 inh: -25; PLCg1 inh: -10; ADAM17 inh: -9

Bioassay records from PubChem BioAssay.
